# S1P4 antag: human S1P4 receptor antagonism. 0.26% of 220,000 active. S1P4-expressing cells, antagonist mode, reporter read-out. inhibition, % at 4.98 µM. O95977. AID 1510; in the data active = inhibition above about 29%;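 also: 0% = wells stimulated with agonist and 100% = vehicle wells without agonist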
# S1P4 agonist: activates the human S1P4 receptor; O95977; S1P4-expressing cell line, agonist reporter assay; activation, % at 4.98 µM; 0.35% of 220,000 active; in the data active = activation above about 11%;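 also: 0% = DMSO vehicle and 100% = reference agonist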
# S1P3 antagonist: S1P3 (human) receptor antagonism; Q99500; CHO S1P3 NFAT-BLA reporter, FRET fluorescence, antagonist mode; inhibition, % at 4.98 µM; 0.27% of 170,000 active;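 active = inhibition above the plate cutoff, the mean inhibition of test wells on that plate plus 3 SD, cut at about 28% in these data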;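 also: cells challenged with S1P at its EC80 of 0.8 µM; blue over green emission ratio from cleaved BLA substrate after 4 h stimulation; 0% = S1P-stimulated wells and 100% = unstimulated DMSO-only wells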
# Target sequence (Q99500 whole entry, looked up): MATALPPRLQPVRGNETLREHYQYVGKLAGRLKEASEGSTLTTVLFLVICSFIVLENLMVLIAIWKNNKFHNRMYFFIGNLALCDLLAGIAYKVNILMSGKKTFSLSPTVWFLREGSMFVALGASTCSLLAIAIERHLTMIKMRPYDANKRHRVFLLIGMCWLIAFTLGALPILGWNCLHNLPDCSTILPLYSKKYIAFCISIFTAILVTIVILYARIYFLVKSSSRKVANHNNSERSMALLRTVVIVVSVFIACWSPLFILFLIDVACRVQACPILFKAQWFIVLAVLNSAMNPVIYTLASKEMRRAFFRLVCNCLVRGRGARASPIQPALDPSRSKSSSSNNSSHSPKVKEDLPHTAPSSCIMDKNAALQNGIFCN
# HSF1 inh: HSF1 inhibition. NIH3T3-HGL HSE-luciferase, MG132-induced, luminescence 8 h; stronger effect = lower value. activity change, negative = inhibition, % at 7.5 µM (by protocol). 0.77% of 300,000 active;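 active = more than half of replicate wells show activity change below -50%, luminescence cut by over half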;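 also: luciferase reports HSF-1 transcriptional activity via heat shock element; 0% = median of DMSO wells and -100% = zero luminescence signal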
# HSF1 activator: increases HSF-1 driven luciferase reporter signal; NIH3T3-HGL HSF-1 luciferase reporter, MG132, 8 h; 100% = twice DMSO control signal; activation, % at 9 µM; 1.7% of 300,000 active;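 active = mean replicate activation of at least 50% with a set share of replicates each reaching 50%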;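 also: 0% = median of the neutral control wells and 100% = twice that signal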
# Hsp70 act: Hsp70 transcriptional activation, primary screen. 0.04% of 200,000 active. AID 1203. activation, % at 10 µM. HeLa Hsp70 promoter luciferase reporter, luminescence; scaled: vehicle 0, proteasome-inhibitor control 100%;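 active = activation above the mean across all tested compounds plus 3 SD, cutoff set per campaign, cut at about 5.5% in these data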;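 also: 100% = MG132 at 30 µM as the positive control and 0% = DMSO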
# S1P4 agonist cf: human S1P4 agonism, confirmation; shares compounds with S1P4 agonist; S1P4 agonist cell-based reporter assay; activation, % at 4.98 µM; 7% of 740 active; AID 1523; in the data active = activation above about 12%;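 also: 0% = vehicle and 100% = full reference agonist response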
# S1P1 agonist: activates human S1P1, counter-screen for S1P4 agonists; shares compounds with S1P4 agonist; S1P1 agonist cell-based assay, activation; activation, % at 4.98 µM; 4% of 740 active; AID 1563; in the data active = activation above about 21%;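 also: 0% = vehicle wells and 100% = reference agonist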
# The depositor's hits bear a star; . = not tested or not shown. The list is not random: actives were taken first. Their share in the collection is about 2.9%.
SMILES,S1P4 antag,S1P4 agonist,S1P3 antagonist,HSF1 inh,HSF1 activator,Hsp70 act,S1P4 agonist cf,S1P1 agonist
COc1c(O)cccc1[C@@H](O)C1CCN(CCc2ccc(F)cc2)CC1,.,.,.,-21,-34,.,.,.
CCCCC(CC(O)COCC(C)C)C(=O)NN (stereo unspecified),-19,42*,4,1,8,0,-2,4
O=C(CSC(=S)N1CCSCC1)c1ccccc1,8,53*,0,40,60*,0,-2,1
CC1CN(C(=O)COC(=O)c2ccc(NC(=O)CC#N)cc2)CC(C)O1 (stereo unspecified),-5,11*,-6,0,5,0,-2,-3
COc1ccc(NC(=O)CSc2nc3ccccc3n2-c2ccccc2)c([N+](=O)[O-])c1,-5,45*,-3,5,18,0,-1,-3
Cc1ccc(NC(=O)O/N=C/c2ccc(N(C)C)cc2)cc1,.,.,.,-32,-47,.,.,.
CCOc1ccc(N2CC(C(=O)NC3CCCC3)CC2=O)cc1 (stereo unspecified),.,.,.,-2,-11,.,.,.
O=C(CCNC(=O)c1ccccc1Cl)Nc1nc(-c2ccccc2Cl)cs1,12,2,0,7,-1,0,.,.
CCC(C)c1ccc(NC(=O)COc2c(F)c(F)c(C(F)(F)F)c(F)c2F)cc1 (stereo unspecified),-5,-1,-9,-8,-23,0,.,.
CSc1ccc(CNC(=O)Cn2nc(C)c3c(C)n(-c4ccc(C)cc4)nc3c2=O)cc1,.,.,.,-4,11,.,.,.
O=C(CSc1nnc(-c2ccncc2)n1Cc1ccccc1)NC1CCCc2ccccc21 (stereo unspecified),-8,-2,6,-4,-3,0,.,.
CC(=O)Nc1cccc(N(C)S(C)(=O)=O)c1,-7,-2,-1,-2,-18,0,.,.
CCCSc1nnc(NC(=O)Nc2ccc(F)cc2)s1,-3,61*,.,8,-1,0,-2,2
Cc1ccccc1-n1c(=O)c(C#N)cc2c(=O)n3ccccc3nc21,-39,44*,.,2,17,0,27*,46*
CN=C1S/C(=C\c2cc(C)n(-c3ccccc3F)c2C)C(=O)N1C,-35,59*,.,-82*,-83,0,89*,72*
O=C(Nc1ccccc1)C1=C[C@H](c2csc3ccccc23)C[C@H](OCc2ccc(CO)cc2)O1,-19,16*,-10,0,-6,0,-1,0
C/C(=N/NC(=O)NC12CC3CC(CC(C3)C1)C2)c1ccccc1,.,.,.,0,5,.,.,.
CC(C)n1c(=NC(=O)c2ccco2)c(C#N)cc2c(=O)n3ccccc3cc21,-30,12*,-33,11,10,0,0,9
CCCNC(=O)C1CCN(S(=O)(=O)c2cccc3nonc23)CC1,10,0,-5,-6,-1,0,.,.
N#C/C(=C\c1cccs1)C(=O)c1ccccc1Cl,24,36*,2,21,45,.,-2,-9
C=CCn1c(=O)c(C#N)cc2c(=O)n3ccccc3nc21,-15,11*,-13,.,.,0,12*,31*
CC(C)CC(=O)N1CCN(c2ccc([N+](=O)[O-])c(NCc3ccccc3)c2)CC1,-4,0,.,7,10,0,.,.
O=C(NCc1ccco1)c1cc2ccc(O)cc2oc1=O,-127,112*,-36,4,30,0,51*,84*
CCOc1ccc(S(=O)(=O)N2CCCCC2)cc1NC(=O)C1CCC1,.,.,.,1,8,.,.,.
CCC1CCCCN1C(=S)Nc1ccc(OC(F)F)cc1 (stereo unspecified),0,12*,-22,-12,3,0,-2,-3
SMILES,S1P4 antag,S1P4 agonist,S1P3 antagonist,HSF1 inh,HSF1 activator,Hsp70 act,S1P4 agonist cf,S1P1 agonist
CCOc1cc(S(=O)(=O)NCCc2ccc(OC)c(OC)c2)c(OCC)cc1-n1cnnn1,-12,73*,.,-11,-1,0,-2,0
Cc1cc(-n2c(=O)c(C#N)cc3c(=O)n4ccccc4nc32)no1,-74,28*,-99,0,4,0,20*,34*
COc1ccc(N(C)C(=O)c2cn(CC(C)C)c(=O)c3cc(OC)c(OC)cc23)cc1,.,.,.,-5,11,.,.,.
CCN(CCNC(=O)C1CCN(S(=O)(=O)CC)CC1)c1ccccc1,0,0,-15,9,22,0,.,.
CCCCC(=O)NC(=S)Nc1nnn(CCC)n1,7,179*,-18,-5,6,0,-2,-6
Cc1cccc(N2CCN(Cc3nc(CC4CC4)no3)CC2)n1,-6,-1,0,0,-10,0,.,.
COc1cccc(C2C3=C(CCCC3=O)NC3=C2C(=O)c2ccccc23)c1 (stereo unspecified),-12,13*,-1,-2,24,0,-2,-5
Cc1ccc(NC(=O)CN(C)C(=O)CCCN2C(=O)c3ccccc3C2=O)cc1,-6,38*,-10,-2,-5,0,-2,-9
CN(C)c1cc(Nc2ccc(O)cc2)c([N+](=O)[O-])c2nonc12,2,1,-15,-25,-41,.,.,.
Cc1ccc2nc(NC(=O)c3ccc(Cl)s3)sc2c1,-39,-1,-14,29,47,1,.,.
COc1ccc(-c2noc(CSc3nc4sc(C)c(C)c4c(=O)n3-c3ccccc3)n2)cc1,-11,21*,-2,0,10,0,0,-1
COc1ccc(CCNS(=O)(=O)CCNC(=O)c2ccc(OC)cc2)cc1,.,.,.,1,5,.,.,.
CCN(CC(=O)Nc1cc(C)nn1-c1nc(C)cc(C)n1)Cc1ccccc1,1,195*,.,1,-8,0,-2,1
COc1ccc(NC(=O)c2ccc3c(=O)n(CC4CCCO4)c(=S)[nH]c3c2)c(OC)c1 (stereo unspecified),.,.,.,-3,4,.,.,.
N#Cc1ccc(CSc2nnc(-c3cccnc3)o2)cc1,-15,65*,-16,-9,5,0,-3,-5
CN(C)c1nc(F)c(F)c(S(=O)(=O)c2ccccc2)c1F,.,.,.,-12,-28,.,.,.
O=C(COc1ccc2ccccc2c1)NNC(=O)Cc1ccccc1,-2,13*,4,0,-2,0,-2,-1
N=c1c(C(=O)NCc2ccccc2)cc2c(=O)n3ccccc3nc2n1CCCN1CCOCC1,.,.,-43,.,.,.,.,.
CC(=O)c1cc2ccc(O)cc2oc1=O,-59,104*,-37,3,-13,.,45*,66*
CCN(CC)C(=O)Cn1cc(C(=O)C(=O)NCc2ccco2)c2ccccc21,1,13*,-17,6,-8,0,-1,4
CC(OC(=O)C1CC1)C(=O)Nc1ccc([N+](=O)[O-])cc1Cl (stereo unspecified),-23,1,-26,-3,7,0,.,.
C=CCn1c(SCC(=O)Nc2ccc(O)cc2)nc2sc(CC)cc2c1=O,.,.,.,5,13,.,.,.
O=C(N/N=C/c1ccc(OCc2ccc(F)cc2)cc1)c1ccccc1,-27,1,-5,.,.,0,.,.
